The text below walks through data of PubChem BioAssay (NCATS).

Records with an inconclusive call do not appear. Active and inactive are the calls of the source. Unless noted, calls come from the whole dose curve.

The target of test [1] is Bile acid receptor (Homo sapiens) (UniProt Q96RI1). The test is described as follows: qHTS assay for small molecule antagonists of farnesoid X receptor signaling (AID 588526). Note: potency is the fitted concentration of half-maximal effect. The procedure, abridged:
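Antagonist mode: titrated compounds tested against chenodeoxycholic acid stimulation (normalized to 50 uM CDCA and DMSO) in GeneBLAzer HEK293T cells for 16 h. Beta-lactamase read by CCF4 fluorescence; IC50 from Hill fits.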
In general terms: Quantitative high-throughput screening tests each substance at several concentrations.

The target is the same in test [2]. The test is described as follows: qHTS assay for small molecule agonists of farnesoid X receptor signaling (AID 588527).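 Note: series mostly up to about 77 µM; 0% = vehicle basal and 100% = reference agonist.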 The conditions noted are these: HEK293T FXR-UAS-bla, beta-lactamase ratio, 16 h; activation: stronger effect = higher value. The essentials:
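Quantitative HTS used FXR-UAS-bla HEK293T cells with 16 h compound incubation at 37 C. EC50 values came from concentration-response curves normalized to chenodeoxycholic acid.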

Test [3] addresses Peroxisome proliferator-activated receptor delta (Homo sapiens) (UniProt Q03181). The test is described as follows: qHTS assay for small molecule agonists of peroxisome proliferator-activated receptor delta signaling (AID 588534).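 Note: 0% = DMSO basal wells and 100% = positive control agonist at 10 µM.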 The procedure, abridged:
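Fluorescence from CCF4 substrate cleavage by beta-lactamase reporter, read 2 hrs at RT, measured agonist activity. Compounds were tested with 18 hrs exposure at 37 C. Concentration-response data fitted to Hill equation.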

Test [4] addresses Vitamin D3 receptor (Homo sapiens) (UniProt P11473). The test is described as follows: qHTS assay for small molecule antagonists of vitamin D receptor signaling (AID 588541). Note: potency is the fitted concentration of half-maximal effect. The essentials:
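VDR-UAS-bla HEK293T cells in 2% charcoal-stripped FBS were stimulated with 1-alpha,25-dihydroxyvitamin D3 (3 nM final) plus compound for 16 h at 37 C. The beta-lactamase CCF4 readout was normalized to 50 nM agonist and DMSO, and Hill fits gave IC50.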

For test [5] the target is unchanged. The test is described as follows: qHTS assay for small molecule agonists of vitamin D receptor signaling (AID 588543).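 Note: 0% = DMSO basal and 100% = reference agonist control.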 The procedure, abridged: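 Reporter cells (HEK293T, VDR-UAS-bla) were seeded in medium with 2% charcoal-stripped serum and incubated 5 h, then compounds in concentration series were added for 16 h at 37 °C. Stimulation was scaled between DMSO basal and 50 nM 1α,25-dihydroxyvitamin D3.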

The target of test [6] is Thyroid hormone receptor beta (Homo sapiens) (UniProt P10828). The test is described as follows: qHTS assay for small molecule agonists of thyroid hormone receptor beta signaling (AID 588545). The essentials: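 Cells (2500/well) were seeded, incubated 4 hrs at 37 C, dosed with a compound series, incubated 18 hrs, loaded with CCF4 dye for 2 hrs at RT, then read for fluorescence. Data were scaled between DMSO (0%) and 10 nM T3 (100%).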

Test [7] can be described thus: qHTS assay for small molecule antagonists of retinoid X receptor alpha signaling (AID 588546; active = well fitted inhibition curve with a large enough effect in the signal ratio, with a control signal flat, not every such curve was filed as active; the % refers to the signal ratio;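 note: cells stimulated with 9-cis-retinoic acid as agonist; % is set by controls: 0 for no effect and ±100 for the full control effect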). The settings on record: HEK293T RXRa-UAS-bla, beta-lactamase ratio, antagonist mode; measured here: W530 green channel, cytotoxicity proxy. The procedure, abridged:
(§1)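 Beta-lactamase reporter inhibition, read as CCF4 fluorescence ratio (ex 405, em 460/530 nm) after 2 h at RT. HEK293T UAS-bla cells, 2500/well, were stimulated with 9-cis-RA at 500 or 100 nM final alongside test compound for 18 h at 37 C.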

In test [8] the target is Retinoic acid receptor RXR-alpha (Homo sapiens) (UniProt P19793). Described as above. The conditions noted are these: HEK293T RXRa-UAS-bla, beta-lactamase ratio, antagonist mode. The essentials: as §1
Test [9] concerns the target Thyroid hormone receptor beta (Homo sapiens) (UniProt P10828). The test is described as follows: qHTS assay for small molecule antagonists of thyroid hormone receptor beta signaling (AID 588547; active = well fitted inhibition curve with a large enough effect in the signal ratio, with a control signal flat, not every such curve was filed as active; the % refers to the signal ratio;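 note: cells stimulated with 0.4 nM T3 agonist during compound exposure; series mostly up to about 77 µM; % is set by controls: 0 for no effect and ±100 for the full control effect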). The conditions noted are these: TR-UAS-bla HEK293, beta-lactamase ratio, antagonist mode, 18 h. The procedure, abridged: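 TR-UAS-bla GripTite HEK293 cells in 2% charcoal/dextran FBS medium; compounds 0.59 nM to 92 uM with T3 at 0.4nM final, 18 h at 37 C. Beta-lactamase read by CCF4 fluorescence (460/530 nm); Hill fits gave IC50 and efficacy.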

The nature of test [10]: qHTS assay for small molecule agonists of the antioxidant response element (ARE) signaling pathway (AID 651741; active = well fitted activation curve with a large enough effect in the signal ratio; the % refers to the signal ratio; note: % of control where 0% means no effect). The procedure, abridged: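 CellSensor ARE-bla HepG2 cells (2,000/well) carrying ARE-driven beta-lactamase, exposed 16 h at 37 C. LiveBLAzer B/G FRET substrate added for 2 h at room temperature; fluorescence intensity read.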
Test [11] is described as follows: qHTS assay for small molecule activators of the p53 signaling pathway (AID 651743; active = well fitted activation curve with a large enough effect in the signal ratio, not every such curve was filed as active; the % refers to the signal ratio; note: series mostly up to about 92 µM; % of control where 0% means no effect). The conditions noted are these: HCT-116 p53RE-bla, beta-lactamase FRET ratio, 16 h; activation: stronger effect = higher value. The procedure, abridged:
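p53RE-bla HCT-116 cells carrying a beta-lactamase reporter under p53 response elements were exposed to compounds for 16 hours at 37 C. Reporter activity read as fluorescence after 2 hours at room temperature with LiveBLAzer B/G FRET substrate.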

The nature of test [12]: qHTS assay for small molecule activators of the nuclear factor-kappa B (NF-kB) signaling pathway (AID 651749; active = well fitted activation curve with a large enough effect in the signal ratio; the % refers to the signal ratio; note: series mostly up to about 77 µM; % of control where 0% means no effect). The conditions noted are these: NF-kB-bla ME-180 cells, beta-lactamase FRET ratio, 16 h; activation: stronger effect = higher value. The essentials:
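NF-kB-bla ME-180 cells carrying a beta-lactamase reporter under an NF-kB response element, 2,000 cells/well, exposed to compound for 16 hr at 37C; FRET-based beta-lactamase fluorescence read-out of pathway activation.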

Test [13] in a line: qHTS assay for environmental chemicals that activate the Aryl hydrocarbon Receptor (AhR) signaling pathway (AID 651777; active = well fitted curve in the direction sought with a large enough effect; an effect the other way counts as inactive or inconclusive; note: % of control where 0% means no effect; nearly all actives have a fitted effect of over 15% in size). The conditions noted are these: 1A2-DRE human hepatoma cells, luciferase, 24 h; activation: stronger effect = higher value. The essentials:
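Measured luciferase activity, read 30 min after One-Glo addition at room temperature, from human hepatoma cells bearing a dioxin response element–CYP1A2 promoter reporter and exposed to compound for 24 hr at 37 C.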

The target of test [14] is Peroxisome proliferator-activated receptor alpha (Homo sapiens) (UniProt Q07869). The test is described as follows: qHTS assay for small molecule agonists of the peroxisome proliferator-activated receptor alpha (PPARalpha) signaling pathway (AID 651778; active = well fitted curve in the direction sought with a large enough effect; an effect the other way counts as inactive or inconclusive; note: % of control where 0% means no effect). The conditions noted are these: PathHunter PPARalpha complementation, chemiluminescence, 6 h; max response: stronger effect = higher value. The essentials: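 Enzyme-fragment complementation assay in which ligand-bound PPARalpha translocates and forms an active enzyme that generates chemiluminescence. Cells were plated overnight, exposed to compound for 6 hr at 37 C, and then given detection reagent for 60 min at room temperature.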

Test [15] can be described thus: qHTS assay for small molecule agonists of the antioxidant response element (ARE) signaling pathway measured by Nrf2-dependant transcriptional activity (AID 720636; active = well fitted curve in the direction sought with a large enough effect in the repeat runs; an effect the other way counts as inactive or inconclusive;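 note: HepG2 cells with an ARE-driven luciferase reporter; % of control where 0% means no effect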). The procedure, abridged:
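In HepG2 cells engineered with an Nrf2-responsive luciferase gene, ARE induction was quantified as luminescence after 16 hr compound treatment at 37 C.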

The nature of test [16]: qHTS assay for small molecule agonists of the antioxidant response element (ARE) signaling pathway measured by Nrf2-dependant transcriptional activity - cell viability counter screen (AID 720653; active = well fitted curve in the direction sought with a large enough effect in the repeat runs; an effect the other way counts as inactive or inconclusive; note: potency is the fitted concentration of half-maximal effect; for max response: % is set by controls: 0 for no effect and ±100 for the full control effect). The settings on record: ARE-bla HepG2 viability, CellTiter-Glo ATP luminescence, 16 h; max response: stronger effect = lower value. The essentials:
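ARE-bla HepG2 cells treated with compounds for 16 h at 37C; this counter screen measures viability as intracellular ATP by CellTiter-Glo luminescence after 30 min at room temperature.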

A short description of test [17]: qHTS assay for cell viability of HEK293 cells (AID 743288; active = well fitted curve in the direction sought with a large enough effect; an effect the other way counts as inactive or inconclusive; note: nearly all actives have a fitted effect of over 50% in size; note: potency is the fitted concentration of half-maximal effect; for max response: % is set by controls: 0 for no effect and ±100 for the full control effect). The conditions noted are these: ATP luminescence (CellTiter-Glo), 18 h; max response: stronger effect = lower value. The procedure, abridged: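 HEK293 parental, 2,000 cells/well; ≥5 h pre-incubation 37 C; pintool compound addition; 18 h, 37 C; CellTiter-Glo 30 min RT; luminescence read.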
Test [18] in a line: qHTS assay for cell viability of the p53RE-bla HCT-116 cell line (AID 743292; active = well fitted curve in the direction sought with a large enough effect; an effect the other way counts as inactive or inconclusive; note: % is set by controls: 0 for no effect and ±100 for the full control effect; nearly all actives have a fitted effect of over 55% in size). The procedure, abridged: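 Intracellular ATP of p53RE-bla HCT-116 cells measured by luciferase luminescence following 16 h compound incubation at 37 C; DMSO-only wells served as vehicle controls.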
In test [19] the target is Nuclear receptor subfamily 1 group I member 2 (Rattus norvegicus) (UniProt Q9R1A7). The test is described as follows: qHTS assay for small molecule activators of the rat pregnane X receptor (rPXR) signaling pathway (AID 651751; call rule not given here; note: 0% is about no effect). The settings on record: rPXR reporter cells, luciferase (One-Glo), 24 h.
In test [20] the target is Glucocorticoid receptor (Homo sapiens) (UniProt P04150). The test is described as follows: qHTS assay for small molecule agonists of glucocorticoid receptor signaling (AID 588532; active = well fitted curve in the direction sought with a large enough effect in the signal ratio, with a control signal flat; the % refers to the signal ratio;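 note: 100% = dexamethasone at 0.1 µM and 0% = DMSO only wells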). The settings on record: HeLa MMTV-bla, beta-lactamase ratio, agonist, 18 h; activation: stronger effect = higher value, percent of dexamethasone control, DMSO zero. The procedure, abridged: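 HeLa GRE-bla reporter cells; 18 h compound exposure at 37 C; 2 h CCF4 loading at room temperature; fluorescence at 460 and 530 nm; EC50 by Hill equation.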
Chain of Glucocorticoid receptor (Homo sapiens) (P04150 whole entry, looked up): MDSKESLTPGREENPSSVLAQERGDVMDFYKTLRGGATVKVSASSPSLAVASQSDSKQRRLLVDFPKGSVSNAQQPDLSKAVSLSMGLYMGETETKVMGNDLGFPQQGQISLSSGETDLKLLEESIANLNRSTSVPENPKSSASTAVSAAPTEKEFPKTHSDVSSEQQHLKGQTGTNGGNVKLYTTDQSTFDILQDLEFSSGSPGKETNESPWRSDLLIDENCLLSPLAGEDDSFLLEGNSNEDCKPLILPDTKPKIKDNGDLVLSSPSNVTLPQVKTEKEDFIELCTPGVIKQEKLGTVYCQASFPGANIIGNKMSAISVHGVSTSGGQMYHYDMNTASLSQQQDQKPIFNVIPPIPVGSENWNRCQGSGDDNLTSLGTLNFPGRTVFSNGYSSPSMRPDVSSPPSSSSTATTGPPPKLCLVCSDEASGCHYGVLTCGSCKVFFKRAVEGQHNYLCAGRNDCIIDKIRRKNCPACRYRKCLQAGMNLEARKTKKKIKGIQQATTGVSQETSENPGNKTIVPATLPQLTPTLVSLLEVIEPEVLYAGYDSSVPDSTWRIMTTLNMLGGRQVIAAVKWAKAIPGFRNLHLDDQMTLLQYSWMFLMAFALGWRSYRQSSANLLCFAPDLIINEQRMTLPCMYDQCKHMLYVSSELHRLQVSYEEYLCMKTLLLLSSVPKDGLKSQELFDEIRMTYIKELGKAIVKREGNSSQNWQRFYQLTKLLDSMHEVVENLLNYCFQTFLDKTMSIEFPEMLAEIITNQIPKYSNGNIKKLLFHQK

Chain of Nuclear receptor subfamily 1 group I member 2 (Rattus norvegicus) (Q9R1A7 whole entry, looked up): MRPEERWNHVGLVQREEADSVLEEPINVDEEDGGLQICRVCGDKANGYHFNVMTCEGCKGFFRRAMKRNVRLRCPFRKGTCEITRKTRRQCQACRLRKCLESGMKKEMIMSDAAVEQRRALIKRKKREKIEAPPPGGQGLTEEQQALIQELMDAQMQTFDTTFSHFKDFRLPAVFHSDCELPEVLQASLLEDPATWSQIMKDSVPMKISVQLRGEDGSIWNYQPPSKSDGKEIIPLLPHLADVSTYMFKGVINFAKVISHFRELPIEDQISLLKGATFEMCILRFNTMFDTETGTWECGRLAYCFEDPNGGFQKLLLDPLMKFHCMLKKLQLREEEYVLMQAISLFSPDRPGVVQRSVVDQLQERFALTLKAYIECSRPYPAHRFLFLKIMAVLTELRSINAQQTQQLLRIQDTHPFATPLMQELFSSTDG
Chain of Peroxisome proliferator-activated receptor alpha (Homo sapiens) (Q07869 whole entry, looked up, the tested form may be a part): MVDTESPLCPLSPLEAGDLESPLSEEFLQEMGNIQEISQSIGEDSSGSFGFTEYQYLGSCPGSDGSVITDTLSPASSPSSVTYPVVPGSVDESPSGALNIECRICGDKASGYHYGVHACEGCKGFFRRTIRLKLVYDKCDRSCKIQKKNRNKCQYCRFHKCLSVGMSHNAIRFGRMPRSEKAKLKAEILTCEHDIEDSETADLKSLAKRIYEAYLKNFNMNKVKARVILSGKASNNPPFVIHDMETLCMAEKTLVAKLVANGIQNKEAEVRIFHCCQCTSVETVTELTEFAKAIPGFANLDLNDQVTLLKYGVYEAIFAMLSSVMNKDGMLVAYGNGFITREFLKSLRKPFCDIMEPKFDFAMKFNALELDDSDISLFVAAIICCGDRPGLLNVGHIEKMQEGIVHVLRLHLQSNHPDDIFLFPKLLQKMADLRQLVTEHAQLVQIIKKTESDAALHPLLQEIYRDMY
Chain of Vitamin D3 receptor (Homo sapiens) (P11473 whole entry, looked up): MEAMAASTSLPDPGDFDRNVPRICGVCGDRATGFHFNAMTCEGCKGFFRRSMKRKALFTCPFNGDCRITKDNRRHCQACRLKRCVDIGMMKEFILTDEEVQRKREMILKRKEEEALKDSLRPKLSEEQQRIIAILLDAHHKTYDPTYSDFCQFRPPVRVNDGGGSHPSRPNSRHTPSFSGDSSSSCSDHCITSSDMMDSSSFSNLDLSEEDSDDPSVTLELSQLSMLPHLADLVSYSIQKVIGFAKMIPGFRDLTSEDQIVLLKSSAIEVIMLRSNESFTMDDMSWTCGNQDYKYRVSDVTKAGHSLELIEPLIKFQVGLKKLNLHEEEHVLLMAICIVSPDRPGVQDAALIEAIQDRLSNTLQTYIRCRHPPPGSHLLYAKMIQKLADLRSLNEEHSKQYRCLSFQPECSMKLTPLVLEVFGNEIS
Chain of Thyroid hormone receptor beta (Homo sapiens) (P10828 whole entry, looked up): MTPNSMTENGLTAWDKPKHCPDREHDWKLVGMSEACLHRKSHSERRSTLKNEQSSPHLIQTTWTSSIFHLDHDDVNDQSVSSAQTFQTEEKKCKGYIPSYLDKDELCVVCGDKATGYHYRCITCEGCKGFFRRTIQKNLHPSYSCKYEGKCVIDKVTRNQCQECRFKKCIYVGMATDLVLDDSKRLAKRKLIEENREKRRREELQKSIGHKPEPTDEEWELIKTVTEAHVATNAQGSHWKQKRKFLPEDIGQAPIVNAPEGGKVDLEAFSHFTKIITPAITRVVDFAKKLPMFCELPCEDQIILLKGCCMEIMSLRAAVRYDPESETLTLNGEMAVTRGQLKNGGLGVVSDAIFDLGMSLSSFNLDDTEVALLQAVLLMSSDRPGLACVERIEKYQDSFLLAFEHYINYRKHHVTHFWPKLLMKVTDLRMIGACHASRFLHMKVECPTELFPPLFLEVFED
Chain of Peroxisome proliferator-activated receptor delta (Homo sapiens) (Q03181 whole entry, looked up): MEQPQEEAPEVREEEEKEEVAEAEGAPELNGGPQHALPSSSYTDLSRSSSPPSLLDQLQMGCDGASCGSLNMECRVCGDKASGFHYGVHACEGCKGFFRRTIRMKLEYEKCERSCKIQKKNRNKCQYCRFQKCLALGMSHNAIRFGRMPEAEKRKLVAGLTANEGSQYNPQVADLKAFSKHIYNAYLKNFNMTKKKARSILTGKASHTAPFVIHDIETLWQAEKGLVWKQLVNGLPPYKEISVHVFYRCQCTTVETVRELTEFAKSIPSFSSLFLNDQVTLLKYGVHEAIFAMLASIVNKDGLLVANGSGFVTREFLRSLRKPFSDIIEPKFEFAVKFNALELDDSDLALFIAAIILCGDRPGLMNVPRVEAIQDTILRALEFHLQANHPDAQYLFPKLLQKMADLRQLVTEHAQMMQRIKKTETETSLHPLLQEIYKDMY
Chain of Bile acid receptor (Homo sapiens) (Q96RI1 whole entry, looked up): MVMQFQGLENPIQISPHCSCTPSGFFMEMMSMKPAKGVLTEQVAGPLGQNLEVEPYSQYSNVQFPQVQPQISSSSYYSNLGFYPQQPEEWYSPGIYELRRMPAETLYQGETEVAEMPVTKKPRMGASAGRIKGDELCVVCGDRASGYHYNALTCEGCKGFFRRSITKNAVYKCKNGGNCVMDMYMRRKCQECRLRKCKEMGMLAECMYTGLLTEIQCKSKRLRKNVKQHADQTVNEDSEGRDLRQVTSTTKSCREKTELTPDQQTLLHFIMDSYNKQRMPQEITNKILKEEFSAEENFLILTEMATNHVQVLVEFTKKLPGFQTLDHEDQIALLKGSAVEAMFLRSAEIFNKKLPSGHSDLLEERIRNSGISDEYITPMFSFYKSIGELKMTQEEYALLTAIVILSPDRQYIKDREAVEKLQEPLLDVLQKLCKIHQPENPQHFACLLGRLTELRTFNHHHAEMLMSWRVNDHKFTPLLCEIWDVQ
Chain of Retinoic acid receptor RXR-alpha (Homo sapiens) (P19793 whole entry, looked up): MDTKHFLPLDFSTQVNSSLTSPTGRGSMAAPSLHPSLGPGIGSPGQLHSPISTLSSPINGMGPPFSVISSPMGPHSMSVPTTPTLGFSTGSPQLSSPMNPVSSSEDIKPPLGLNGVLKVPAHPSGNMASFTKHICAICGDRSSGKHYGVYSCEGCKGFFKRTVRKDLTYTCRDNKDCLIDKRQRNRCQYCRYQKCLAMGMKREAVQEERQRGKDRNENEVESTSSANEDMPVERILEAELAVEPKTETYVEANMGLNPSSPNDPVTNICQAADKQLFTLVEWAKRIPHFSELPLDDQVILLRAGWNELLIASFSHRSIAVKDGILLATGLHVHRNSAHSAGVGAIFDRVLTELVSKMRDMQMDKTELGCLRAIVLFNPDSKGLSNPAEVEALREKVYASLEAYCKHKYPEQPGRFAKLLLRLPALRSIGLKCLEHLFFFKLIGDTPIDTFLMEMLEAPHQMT

On to `Nc1nc(N)nc(N)n1`, for which the Potency result in test [1], in test [4], in test [6], in [10], in [15] and in test [18] was “inactive” in each case. The activation in test [2] was 0.442% (inactive); in [11] it was -2.16% (inactive); in test [12], -1.8% (inactive); in test [13], -1.1% (inactive). For the same compound, the call in [3] and in [5] was inactive. The max response was -0.207% in test [7]; -7.03% (inactive) in [8]; -3.29% (inactive) in test [14]; -2.99% (inactive) in [16]; -12% (inactive) in [17]; -3.43% (inactive) in [19]. Moreover, the activity change % (negative = inhibition) in test [9] was -6.25% (inactive).
In the case of `O=[N+]([O-])c1cc(C(F)(F)F)c(Cl)c([N+](=O)[O-])c1Nc1ncc(C(F)(F)F)cc1Cl`, the Potency was 25.1 µM (active) in [1], 22.4 µM (active) in [4], 35.5 µM (active) in test [16] and 35.5 µM (active) in test [17]. For the same compound, the activation in test [2] was 2.48% (inactive). In [3], the call was inactive. Besides, the max response in test [14] is -9.03% (inactive). Also, the Potency result in test [15] is “inactive”.
For the compound `CCCCCCCCOc1ccc(C(=O)O)cc1`, the activation in test [2] was 11.7% (inactive).
Same read-out and setting: next, `N=C1C=CC(=C(c2ccc(N)cc2)c2ccc(N)cc2)C=C1`: 3.86% (inactive).
`COCC(=O)N(c1c(C)cccc1C)N1CCOC1=O`: the Potency result in test [1], in test [4], in test [6], in [10], in test [15] and in test [18] was “inactive” each time. Besides, the activation was -0.109% (inactive) in [2], -3.26% (inactive) in test [11] and -1.88% (inactive) in test [12]. The result in test [3] and in test [5] was inactive. Besides, the max response in test [7] is -10.4%; in test [8], 4.82% (inactive); in [14], 0.278% (inactive); in [16], 1.06% (inactive); in test [17] it was 2.38% (inactive); in test [19], 3.21% (inactive).
For the compound `NC1=NC(S)C2N=CN=C2N1` (centres undefined), the activation in test [2] is 2.34% (inactive).
In the case of `O=C(O)c1ccc2c(c1)C(=O)OC2=O`, in test [2], the activation is -5.89% (inactive).
Still for that read-out and setting: next, `O=C(Nc1ccccc1)c1cc(Cl)ccc1O`: 1.59% (inactive).
As for `Cc1nc(N(C)C)nc(OC(=O)N(C)C)c1C`, the Potency result in test [1], in test [4], in test [6], in [15] and in test [18] was “inactive” throughout. Further, the activation in test [20] is 1.95% (inactive); in test [13] it was -0.147% (inactive). In addition, the compound was called inactive in [3]. In addition, the max response was -14.1% in test [7]; 5.66% (inactive) in test [8]; -0.626% (inactive) in [14]; -25.3% (inactive) in [16]; -11.4% (inactive) in test [17]; -4.44% (inactive) in test [19]. In test [9], the activity change % (negative = inhibition) is -14.4% (inactive).
Take `Nc1cccc(N)c1`: the activation in test [2] was 0.315% (inactive).
On to `COc1cccc(C(=O)NN(C(=O)c2cc(C)cc(C)c2)C(C)(C)C)c1C`, for which the Potency result in test [1], in test [4], in test [6], in [15] and in [18] was “inactive” each time. For the same compound, the activation in test [2] was 4% (inactive); in [11] it was -3.69% (inactive). Moreover, the call in test [3] was inactive. Further, the max response in [7] is -5.99%; in [8], -0.788% (inactive); in [14] it was 0.438% (inactive); in test [16], 2.48% (inactive); in [17], -4.45% (inactive). Further, the activity change % (negative = inhibition) in test [9] is -4.61% (inactive).
